PubChem BioAssay AID588344 (National Center for Advancing Translational Sciences (NCATS), 2011)
The other results are listed elsewhere or left out. Records with an inconclusive call do not appear. Active and inactive are the calls of the source. Calls follow the shape of the dose curve; as a rule, active = well fitted inhibition curve with a large enough effect; inconclusive = small, poorly fitted or top-dose-only effect; inactive = flat fitted curve, though single readings scatter.
Also: nearly all actives have a fitted effect of over 65% in size.
Potency is read from the fitted curve at half-maximal effect.

The molecules below were run against Histone-lysine N-methyltransferase EHMT2 (Homo sapiens) (UniProt Q96KQ7) (assay: qHTS Assay for Inhibitors of Histone Lysine Methyltransferase G9a: Hit Confirmation). Settings: G9a H3K9 monomethylation, AlphaScreen, 2 h.
Histone-lysine N-methyltransferase EHMT2 (Homo sapiens), sequence (Q96KQ7 913-1193 limits assumed): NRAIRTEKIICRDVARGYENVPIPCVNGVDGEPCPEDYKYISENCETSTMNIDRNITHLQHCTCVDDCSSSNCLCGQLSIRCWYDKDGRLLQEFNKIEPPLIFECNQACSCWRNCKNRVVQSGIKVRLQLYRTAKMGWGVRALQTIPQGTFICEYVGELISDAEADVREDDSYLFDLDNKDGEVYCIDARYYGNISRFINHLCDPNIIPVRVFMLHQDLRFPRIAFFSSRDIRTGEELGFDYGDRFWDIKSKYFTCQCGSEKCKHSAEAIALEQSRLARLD
Text: Methylated lysines, on the N-terminal tails of histone proteins serve as epigenetic markers to recruit factors that can then modify local chromatin structure to lead to functional consequences. G9a and other members of the SUV39 family of the SET domain-containing superfamily of histone lysine methyltransferases (HMT) have been identified to specifically methylate Lys9 of histone H3 (H3K9). G9a catalyzes the mono- and di-methylation of H3K9 in mammalian euchromatic regions, where the resulting H3K9me2 is indicative of transcriptional repression. […] The inhibition of G9a will result in transcriptional activation and work synergistically with DNA methyltransferase and histone deacetylase inhibitors, to kill cancer cells. This qHTS assay for identification of G9a inhibitors is a chemiluminescence based AlphaScreen (PerkinElmer). Methylation of biotinylated-histone peptide is measured through specific antibody-based detection, in conjunction with streptavidin-coated donor and anti-IgG antibody-coated acceptor beads. The method is particularly well suited for detection of inhibitors acting by the desired histone peptide competitive mechanism and is applicable to testing other HMTs. Although AlphaScreen has significant advantages with its utility in a variety of epigenetic target assays, the primary screening data provided in this deposition should be used with caution due to the prevalence of screening artifacts. An AlphaScreen counterscreen is highly recommended to be run against any putative actives to eliminate non specific artifacts. Alternatively, one can use other AlphaScreen assays in PubChem to filter out promiscuous hits. Quinn et al. A chemiluminescence-based method for identification of histone lysine methyltransferase inhibitors. Mol Biosyst 6(5): 782-8. 2010. PMID: 20567762 [2] Baell,Holloway. New substructure filters for removal of pan assay interference compounds (PAINS) from screening libraries and for their exclusion in bioassays. J Med Chem. 53(7):2719-40. 2010. PMID: 20131845 NIH Chemical Genomics Center [NCGC] NIH Molecular Libraries Probe Production Network [MLPCN] MLPCN Grant: MH084681-02 Assay Submitter (PI): Structural Genomic Consortium - Toronto, Peter Brown
To each well, 2 uL of HMT enzyme (final 20 nM) will be added using a nanoliter dispenser. The G9a- and GLP-inhibitor BIX-01294 will be used as an intraplate control, with a 16-point titration in duplicate. A Kalypsys pin-tool will be employed to transfer 23 nL of library compound solution in DMSO to each well. Following a 15 min incubation of enzyme with compounds at room temperature, 1 uL mixture of b-H3K9 peptide substrate (final 500 nM) and SAM cofactor (final 20 uM) will be added. Reactions are allowed to proceed at room temperature for 2 hours. Methylated b-H3K9 peptide product is detected with 0.5 ug/mL rabbit polyclonal anti-monomethyl histone H3K9 antibody (Abcam Inc., Cambridge, MA) and 20 ug/mL each streptavidin-coated donor and anti-rabbit IgG acceptor AlphaScreen beads. Antibody and beads will be added in a 1 uL dispense, for a final volume of 4 uL, and plates will be incubated protected from the light for 10 min at room temperature. Microplates will then be read on an EnVision multilabel plate reader using the 1,536 plate HTS AlphaScreen aperture (excitation time 80 ms, measurement time 240 ms).
With Cc1ccccc1C(=O)Nc1ccc(N2CCCCCC2)cc1 the Potency was 2.83 µM (active).
With CCOC(=O)c1ccc(NC(=O)CSc2ncccn2)cc1 the Potency was 0.632 µM (active).
In the case of CCOc1ccc(NC(=O)c2c(NC(=O)Cc3ccccc3)sc3c2CCCCC3)cc1, the Potency is reported as 4.57 µM (active).
With CCOc1ccc(NC(=O)c2c(NC(=O)Cc3ccccc3)sc3c2CCC(C)C3)cc1 (stereo unspecified) the Potency was 2.57 µM (active).
In the case of CCc1ccc(NC2Nc3cc(C)nn3S2)cc1 (stereo unspecified), the Potency is reported as 1.78 µM (active).
In the case of CCCCNC(=O)CSc1nc2ccc(NC(=O)CSc3nnc(N)s3)cc2s1, the Potency is reported as 1.42 µM (active).
CCOC(=O)N1CCc2c(sc(NCc3cccc(F)c3)c2C(=O)Nc2ccccc2OCC)C1 was tested, and the Potency was 4.57 µM (active).
In the case of CCc1ccc(Nc2ncc3c(n2)CC(c2ccco2)CC3=O)cc1 (stereo unspecified), the Potency is reported as 31.6 µM (active).
With CCOC(=O)c1ccc(-n2c(CCC(=O)O)ccc2-c2ccccc2)cc1 the Potency was 31.6 µM (active).
In the case of c1ccc(-c2nnc3n2NC(c2ccc4c(c2)OCO4)S3)cc1 (stereo unspecified), the Potency is reported as 0.178 µM (active).
In the case of CCn1c(SCC(=O)Nc2cccc(F)c2)nnc1-c1cc2cc(Br)ccc2o1, the Potency is reported as 5.01 µM (active).
For COCCCNCC(=O)Nc1sc(C)c(C)c1C(=O)OC, the Potency was 31.6 µM (active).
CCOC(=O)N1CCN(C(c2cccnc2)c2ccc3cccnc3c2O)CC1 (stereo unspecified) was tested, and the Potency was 0.159 µM (active).
For CC(NC(=O)c1ccco1)C(=O)Nc1nc(-c2ccccn2)cs1 (stereo unspecified), the Potency was 7.96 µM (active).
For Cc1ccc(-c2cnc(NCc3ccc(C(C)C)cc3)n2C)cc1, the Potency was 31.6 µM (active).
With CCOC(=O)c1c(NC(=O)COc2cc(C)ccc2C(C)C)sc(C)c1C the Potency was 5.64 µM (active).
